According to PubChem BioAssay AID1159580 (chemical genetic matrix, 2015):
Out of some 5,500 compounds screened, about 2,000 (36%) were called active. Roughly 18% stayed inconclusive and do not appear here. Cut-off read from the data, not from the text of the source: active = normalized growth mostly below about 0.91 (no sharp cut-off); inconclusive = no clear call, values can overlap the other calls; inactive = mostly above about 0.92. Some of the results follow.

Test: chemical genetic growth profiling, strain panel (AID 1159580);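 note: tested at 20 µM; growth read once vehicle control cultures reached saturation at 30 °C; 1 = growth at the plate median or of vehicle wells; lower values mean less growth of the strain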
Conditions: growth OD

Measured: normalized growth

c1ccc2c(c1)[nH]c1cnccc12
inactive: S. cerevisiae deletion strains, locus YJR066W, strain TOR1, active compounds read low 0.956 | S. cerevisiae deletion strains, locus YKL009W, strain mrt4, active compounds read low 1.01 | S. cerevisiae deletion strains, locus YKL068W, active compounds read low 0.975 | S. cerevisiae deletion strains, locus YKL085W, strain MDH1 (second series), active compounds read low 0.98 | S. cerevisiae deletion strains, locus YKL085W, strain MDH1, active compounds read low 0.98 | S. cerevisiae deletion strains, locus YKL160W, strain elf1, active compounds read low 1.01 | S. cerevisiae deletion strains, locus YKL190W, strain CNB1, active compounds read low 0.993 | S. cerevisiae deletion strains, locus YKR001C, strain vps1, active compounds read low 0.962 | S. cerevisiae deletion strains, locus YKR026C, strain gcn3, active compounds read low 0.986 | S. cerevisiae deletion strains, locus YKR091W, strain srl3, active compounds read low 1 | S. cerevisiae deletion strains, locus YLL001W, strain dnm1, active compounds read low 1 | S. cerevisiae deletion strains, locus YLL026W, active compounds read low 0.996 | S. cerevisiae deletion strains, locus YLL041C, strain sdh2, active compounds read low 1 | S. cerevisiae deletion strains, locus YLR027C, strain aat2, active compounds read low 1.01 | S. cerevisiae deletion strains, locus YLR039C, strain RIC1, active compounds read low 0.893 | S. cerevisiae deletion strains, locus YLR058C, strain SHM2, active compounds read low 1.01 | S. cerevisiae deletion strains, locus YLR102C, strain apc9, active compounds read low 0.972 | S. cerevisiae deletion strains, locus YLR113W, strain HOG1, active compounds read low 1.03 | S. cerevisiae deletion strains, locus YLR221C, strain rsa3, active compounds read low 1 | S. cerevisiae deletion strains, locus YLR258W, strain gsy2, active compounds read low 0.998 | S. cerevisiae deletion strains, locus YLR262C, strain YPT6 (second series), active compounds read low 0.948 | S. cerevisiae deletion strains, locus YLR262C, strain YPT6, active compounds read low 0.947 | S. cerevisiae deletion strains, locus YLR268W, strain sec22, active compounds read low 0.952 | S. cerevisiae deletion strains, locus YLR320W, strain mms22, active compounds read low 0.994 | S. cerevisiae deletion strains, locus YLR330W, strain CHS5, active compounds read low 0.976 | S. cerevisiae deletion strains, locus YLR342W, strain FKS1 (second series), active compounds read low 1.02 | S. cerevisiae deletion strains, locus YLR342W, strain FKS1, active compounds read low 1 | S. cerevisiae deletion strains, locus YLR357W, strain rsc2, active compounds read low 0.99 | S. cerevisiae deletion strains, locus YLR370C, strain arc18, active compounds read low 1 | S. cerevisiae deletion strains, locus YLR371W, strain rom2, active compounds read low 0.983 | S. cerevisiae deletion strains, locus YLR384C, strain iki3, active compounds read low 0.992 | S. cerevisiae deletion strains, locus YLR418C, strain cdc73, active compounds read low 1.02 | S. cerevisiae deletion strains, locus YML016C, strain PPZ1, active compounds read low 0.991 | S. cerevisiae deletion strains, locus YML032C, strain rad52, active compounds read low 1.02 | S. cerevisiae deletion strains, locus YML120C, strain ndi1, active compounds read low 1 | S. cerevisiae deletion strains, locus YML124C, strain tub3, active compounds read low 0.987 | S. cerevisiae deletion strains, locus YMR058W, strain fet3, active compounds read low 0.996 | S. cerevisiae deletion strains, locus YMR078C, strain ctf18, active compounds read low 0.956 | S. cerevisiae deletion strains, locus YMR125W, strain sto1, active compounds read low 0.996 | S. cerevisiae deletion strains, locus YMR129W, active compounds read low 1.01 | S. cerevisiae deletion strains, locus YMR205C, strain PFK2, active compounds read low 0.977 | S. cerevisiae deletion strains, locus YMR223W, strain ubp8, active compounds read low 1 | S. cerevisiae deletion strains, locus YMR231W, strain pep5, active compounds read low 0.994 | S. cerevisiae deletion strains, locus YMR263W, strain SAP30, active compounds read low 0.982 | S. cerevisiae deletion strains, locus YMR307W, strain GAS1, active compounds read low 1.23 | S. cerevisiae deletion strains, locus YNL067W, strain RPL9B, active compounds read low 0.986 | S. cerevisiae deletion strains, locus YNL071W, strain lat1, active compounds read low 1.01 | S. cerevisiae deletion strains, locus YNL153C, strain GIM3, active compounds read low 0.971 | S. cerevisiae deletion strains, locus YNL183C, strain NPR1, active compounds read low 0.965 | S. cerevisiae deletion strains, locus YNL209W, strain ssb2, active compounds read low 1.01 | S. cerevisiae deletion strains, locus YNL233W, strain BNI4, active compounds read low 0.984 | S. cerevisiae deletion strains, locus YNL248C, strain rpa49, active compounds read low 1.01 | S. cerevisiae deletion strains, locus YNL250W, strain rad50, active compounds read low 0.941 | S. cerevisiae deletion strains, locus YNL271C, strain bni1, active compounds read low 0.985 | S. cerevisiae deletion strains, locus YNL298W, strain CLA4, active compounds read low 0.984 | S. cerevisiae deletion strains, locus YNL307C, strain MCK1, active compounds read low 0.976 | S. cerevisiae deletion strains, locus YNL322C, strain KRE1 (second series), active compounds read low 1 | S. cerevisiae deletion strains, locus YNR049C, strain mso1, active compounds read low 1.01 | S. cerevisiae deletion strains, locus YNR052C, strain pop2, active compounds read low 0.997 | S. cerevisiae deletion strains, locus YOL012C, strain htz1 0.866 | S. cerevisiae deletion strains, locus YOL147C, strain pex11, active compounds read low 0.988 | S. cerevisiae deletion strains, locus YOR001W, strain rrp6, active compounds read low 0.996 | S. cerevisiae deletion strains, locus YOR061W, strain CKA2, active compounds read low 1.01 | S. cerevisiae deletion strains, locus YOR069W, strain VPS5, active compounds read low 0.998 | S. cerevisiae deletion strains, locus YOR070C, strain gyp1, active compounds read low 1.01 | S. cerevisiae deletion strains, locus YOR080W, strain dia2, active compounds read low 0.986 | S. cerevisiae deletion strains, locus YOR083W, strain WHI5, active compounds read low 1 | S. cerevisiae deletion strains, locus YOR106W, strain vam3, active compounds read low 1 | S. cerevisiae deletion strains, locus YOR136W, strain idh2, active compounds read low 0.974 | S. cerevisiae deletion strains, locus YOR144C, strain elg1, active compounds read low 0.99 | S. cerevisiae deletion strains, locus YOR184W, strain ser1, active compounds read low 0.995 | S. cerevisiae deletion strains, locus YOR231W, strain MKK1, active compounds read low 1.03 | S. cerevisiae deletion strains, locus YOR265W, strain rbl2, active compounds read low 0.994 | S. cerevisiae deletion strains, locus YOR270C, strain vph1, active compounds read low 1 | S. cerevisiae deletion strains, locus YOR290C, strain snf2, active compounds read low 1.03 | S. cerevisiae deletion strains, locus YOR316C, strain cot1, active compounds read low 0.988 | S. cerevisiae deletion strains, locus YPL051W, strain arl3, active compounds read low 1 | S. cerevisiae deletion strains, locus YPL055C, strain LGE1, active compounds read low 0.991 | S. cerevisiae deletion strains, locus YPL078C, strain atp4, active compounds read low 1 | S. cerevisiae deletion strains, locus YPL106C, strain sse1, active compounds read low 0.983 | S. cerevisiae deletion strains, locus YPL240C, strain hsp82, active compounds read low 1.02 | S. cerevisiae deletion strains, locus YPL241C, strain CIN2, active compounds read low 1.01 | S. cerevisiae deletion strains, locus YPL256C, strain CLN2, active compounds read low 1.02 | S. cerevisiae deletion strains, locus YPR119W, strain clb2, active compounds read low 0.979 | S. cerevisiae deletion strains, locus YPR141C, strain kar3, active compounds read low 0.984 | S. cerevisiae deletion strains, locus YPR163C, strain tif3, active compounds read low 0.985 | S. cerevisiae deletion strains, locus YPR167C, strain met16, active compounds read low 0.986 | S. cerevisiae deletion strains, strain wtn01, active compounds read low 0.95 | S. cerevisiae strains, strain wild type, active compounds read low 0.999
